The results in this text go back to article PMC7862700, “An all-to-all approach to the identification of sequence-specific readers for epigenetic DNA modifications on cytosine”.

Holding throughout (experiment): DAPPL (digital affinity profiling via proximity ligation, sequencing); 10 mM Tris-HCl pH 7.5, 50 mM NaCl, 1 mM DTT, 4% glycerol, room temperature, 30 min; GST-TFs on glutathione beads, 16-mer random dsDNA library, 0.1% formaldehyde crosslink after washing; high values mean tight binding
The target of one test is T1, FLI1 (Homo sapiens, UniProt Q01543 1-452).
T1 sequence: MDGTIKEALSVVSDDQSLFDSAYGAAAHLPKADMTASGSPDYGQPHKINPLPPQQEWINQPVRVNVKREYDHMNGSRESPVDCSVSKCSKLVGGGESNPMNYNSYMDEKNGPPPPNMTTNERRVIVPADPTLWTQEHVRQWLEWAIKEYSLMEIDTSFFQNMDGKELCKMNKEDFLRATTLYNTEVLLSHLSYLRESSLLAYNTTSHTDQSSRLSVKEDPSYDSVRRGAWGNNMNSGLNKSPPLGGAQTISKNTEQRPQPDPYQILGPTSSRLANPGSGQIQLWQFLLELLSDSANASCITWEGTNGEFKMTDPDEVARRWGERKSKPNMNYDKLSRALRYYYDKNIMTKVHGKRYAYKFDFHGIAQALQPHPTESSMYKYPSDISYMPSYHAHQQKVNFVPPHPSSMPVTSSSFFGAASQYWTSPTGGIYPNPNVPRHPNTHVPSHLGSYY
As to conditions: protein: recombinant; tags: N-terminal GST; dsDNA, one strand shown. In outline: (§1)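 Beads coated with glutathione captured GST-fused human transcription factors that had been expressed in yeast, and the factors were then given DNA barcodes and pooled with a tag-only sample. The pools were incubated with 200 nmole of a random double-stranded 16-mer DNA library in Tris/NaCl/DTT/glycerol buffer for 30 min at room temperature, washed, crosslinked with 0.1% formaldehyde and proximity-ligated with BsaI/T4 ligase at 37 °C for 1 h. PCR amplification and Illumina NextSeq500 sequencing came last. Binding signal is each hexamer's read frequency for a factor divided by its frequency for the tag-only sample.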

For a further test, the target named is ELF1 (Homo sapiens, UniProt P32519 1-619). As to conditions: protein: recombinant; tags: N-terminal GST; dsDNA, one strand shown. In a few lines:
as §1

Another test addresses T2, EHF (Homo sapiens, UniProt Q9NZC4 1-300).
T2 sequence: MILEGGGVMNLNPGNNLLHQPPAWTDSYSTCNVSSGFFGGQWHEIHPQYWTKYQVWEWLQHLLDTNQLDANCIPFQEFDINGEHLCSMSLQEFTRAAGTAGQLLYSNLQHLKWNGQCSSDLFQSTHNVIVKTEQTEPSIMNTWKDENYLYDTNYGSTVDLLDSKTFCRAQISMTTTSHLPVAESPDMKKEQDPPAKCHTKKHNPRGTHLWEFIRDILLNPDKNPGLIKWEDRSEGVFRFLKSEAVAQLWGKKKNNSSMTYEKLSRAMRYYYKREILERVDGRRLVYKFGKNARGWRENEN
The note with it: protein: recombinant; tags: N-terminal GST; dsDNA, one strand shown. In outline:
as §1

For a further test, the target named is SPI1 (Homo sapiens, UniProt P17947 1-270). The note with it: protein: recombinant; tags: N-terminal GST; dsDNA, one strand shown. In a few lines: as §1
In a further test the target is SPIB (Homo sapiens, UniProt Q01892 1-262). The note with it: protein: recombinant; tags: N-terminal GST; dsDNA, one strand shown. In a few lines: as §1
Sequence of SPIB (Q01892 whole entry): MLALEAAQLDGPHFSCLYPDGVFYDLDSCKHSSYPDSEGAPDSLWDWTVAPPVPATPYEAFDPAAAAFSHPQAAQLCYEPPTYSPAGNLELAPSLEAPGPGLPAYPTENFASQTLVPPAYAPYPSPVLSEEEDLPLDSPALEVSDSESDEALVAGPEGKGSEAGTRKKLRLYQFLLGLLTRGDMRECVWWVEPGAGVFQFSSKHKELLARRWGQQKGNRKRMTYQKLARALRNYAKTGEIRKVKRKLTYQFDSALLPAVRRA
The target of another test is T3, ELK3 (Homo sapiens, UniProt P41970 1-407).
T3 sequence: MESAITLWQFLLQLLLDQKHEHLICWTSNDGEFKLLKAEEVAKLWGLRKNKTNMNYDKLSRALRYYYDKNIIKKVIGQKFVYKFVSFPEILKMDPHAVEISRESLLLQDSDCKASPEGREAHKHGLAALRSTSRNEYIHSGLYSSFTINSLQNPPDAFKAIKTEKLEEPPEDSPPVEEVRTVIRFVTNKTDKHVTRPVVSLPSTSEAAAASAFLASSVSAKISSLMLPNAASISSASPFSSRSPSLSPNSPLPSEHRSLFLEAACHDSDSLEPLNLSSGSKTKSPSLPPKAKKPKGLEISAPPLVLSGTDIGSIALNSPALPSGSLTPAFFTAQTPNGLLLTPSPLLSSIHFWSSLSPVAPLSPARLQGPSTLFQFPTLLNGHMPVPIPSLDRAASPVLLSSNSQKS
The note with it: protein: recombinant; tags: N-terminal GST; dsDNA, one strand shown. In a few lines:
as §1

The next test concerns the target T4, FEV (Homo sapiens, UniProt Q99581 1-238).
T4 sequence: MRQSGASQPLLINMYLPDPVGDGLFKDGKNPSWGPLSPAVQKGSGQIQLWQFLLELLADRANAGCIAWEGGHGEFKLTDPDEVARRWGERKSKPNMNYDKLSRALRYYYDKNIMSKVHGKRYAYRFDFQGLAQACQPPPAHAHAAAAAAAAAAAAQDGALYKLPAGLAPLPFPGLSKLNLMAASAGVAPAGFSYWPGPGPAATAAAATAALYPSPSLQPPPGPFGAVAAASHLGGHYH
As to conditions: protein: recombinant; tags: N-terminal GST; dsDNA, one strand shown. In a few lines: as §1

A further test deals with ETV5 (Homo sapiens, UniProt P41161 1-510). As to conditions: protein: recombinant; tags: N-terminal GST; dsDNA, one strand shown. In a few lines: as §1
Sequence of ETV5 (P41161 whole entry): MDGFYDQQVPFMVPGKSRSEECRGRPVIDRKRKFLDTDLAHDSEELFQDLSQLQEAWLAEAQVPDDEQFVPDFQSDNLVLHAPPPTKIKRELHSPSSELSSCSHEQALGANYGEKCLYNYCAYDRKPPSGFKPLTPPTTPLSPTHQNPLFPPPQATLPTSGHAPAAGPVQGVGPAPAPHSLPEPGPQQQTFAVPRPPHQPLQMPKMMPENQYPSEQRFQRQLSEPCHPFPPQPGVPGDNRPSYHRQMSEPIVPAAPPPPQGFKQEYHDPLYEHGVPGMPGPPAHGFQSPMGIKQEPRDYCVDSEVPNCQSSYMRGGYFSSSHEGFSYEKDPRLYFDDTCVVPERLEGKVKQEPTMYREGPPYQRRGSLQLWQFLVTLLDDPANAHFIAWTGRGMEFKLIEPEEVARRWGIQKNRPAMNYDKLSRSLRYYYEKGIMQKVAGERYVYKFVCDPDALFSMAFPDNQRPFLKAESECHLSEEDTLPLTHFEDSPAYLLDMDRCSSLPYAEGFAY
In another test the target is HSF1 (Homo sapiens, UniProt Q00613 1-529). The note with it: protein: recombinant; tags: N-terminal GST; chain copies: 3; dsDNA, one strand shown. In a few lines:
as §1

For the next test, the target named is T5, SPIC (Homo sapiens, UniProt Q8N5J4 1-248).
T5 sequence: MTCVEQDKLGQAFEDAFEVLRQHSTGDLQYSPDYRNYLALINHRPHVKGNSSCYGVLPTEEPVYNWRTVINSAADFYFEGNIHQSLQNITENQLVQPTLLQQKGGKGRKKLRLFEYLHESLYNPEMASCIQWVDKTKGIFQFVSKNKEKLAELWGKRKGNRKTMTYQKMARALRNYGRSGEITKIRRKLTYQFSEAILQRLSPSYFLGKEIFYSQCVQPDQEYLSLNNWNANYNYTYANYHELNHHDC
As to conditions: protein: recombinant; tags: N-terminal GST; dsDNA, one strand shown. In a few lines: as §1

The next test addresses ELF4 (Homo sapiens, UniProt Q99607 1-663). The note with it: protein: recombinant; tags: N-terminal GST; dsDNA, one strand shown. In outline:
as §1

A further test deals with T6, ELK4 (Homo sapiens, UniProt P28324-2 1-405).
T6 sequence: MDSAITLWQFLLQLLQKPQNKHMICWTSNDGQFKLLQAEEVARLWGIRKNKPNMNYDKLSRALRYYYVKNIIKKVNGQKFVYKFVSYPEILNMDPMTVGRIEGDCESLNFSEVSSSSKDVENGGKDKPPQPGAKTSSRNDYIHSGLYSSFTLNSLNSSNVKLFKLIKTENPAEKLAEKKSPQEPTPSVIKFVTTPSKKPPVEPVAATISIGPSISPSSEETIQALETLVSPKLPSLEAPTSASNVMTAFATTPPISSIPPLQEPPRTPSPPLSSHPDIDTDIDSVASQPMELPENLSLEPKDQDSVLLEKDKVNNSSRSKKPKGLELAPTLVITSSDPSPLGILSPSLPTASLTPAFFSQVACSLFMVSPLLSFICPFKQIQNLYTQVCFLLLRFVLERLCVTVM
As to conditions: protein: recombinant; tags: N-terminal GST; dsDNA, one strand shown. In a few lines:
as §1

The target of a further test is T7, ETV2 (Homo sapiens, UniProt O00321 1-342).
T7 sequence: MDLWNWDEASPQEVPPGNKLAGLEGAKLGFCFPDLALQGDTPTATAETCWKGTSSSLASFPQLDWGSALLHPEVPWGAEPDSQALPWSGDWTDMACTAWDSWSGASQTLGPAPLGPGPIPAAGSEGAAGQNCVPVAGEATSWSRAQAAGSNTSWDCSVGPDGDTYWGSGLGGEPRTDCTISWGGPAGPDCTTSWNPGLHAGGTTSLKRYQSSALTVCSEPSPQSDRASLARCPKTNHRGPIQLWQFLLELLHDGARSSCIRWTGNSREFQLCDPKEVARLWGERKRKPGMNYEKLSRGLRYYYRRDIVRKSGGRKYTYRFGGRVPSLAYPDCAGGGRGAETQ
The note with it: protein: recombinant; tags: N-terminal GST; dsDNA, one strand shown. In outline:
as §1

The target of a further test is T8, ELF3 (Homo sapiens, UniProt P78545 1-371).
T8 sequence: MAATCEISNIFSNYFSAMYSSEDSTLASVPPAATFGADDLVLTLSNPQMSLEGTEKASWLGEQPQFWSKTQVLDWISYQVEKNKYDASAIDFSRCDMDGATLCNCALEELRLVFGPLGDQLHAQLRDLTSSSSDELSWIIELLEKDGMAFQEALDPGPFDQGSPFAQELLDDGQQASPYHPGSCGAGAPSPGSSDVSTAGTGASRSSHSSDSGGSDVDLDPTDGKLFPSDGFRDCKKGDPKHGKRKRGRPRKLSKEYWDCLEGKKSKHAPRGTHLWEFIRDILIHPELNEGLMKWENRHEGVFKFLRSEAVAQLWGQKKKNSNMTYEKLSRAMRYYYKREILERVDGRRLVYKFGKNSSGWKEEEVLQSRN
The note with it: protein: recombinant; tags: N-terminal GST; dsDNA, one strand shown. In a few lines: as §1

A further test addresses CRX (Homo sapiens, UniProt O43186 1-299). As to conditions: protein: recombinant; tags: N-terminal GST; dsDNA, one strand shown. In outline: as §1
The target in a further test is ETV1 (Homo sapiens, UniProt P50549 1-477). As to conditions: protein: recombinant; tags: N-terminal GST; dsDNA, one strand shown. In outline:
as §1

Sequence of CRX (O43186 whole entry): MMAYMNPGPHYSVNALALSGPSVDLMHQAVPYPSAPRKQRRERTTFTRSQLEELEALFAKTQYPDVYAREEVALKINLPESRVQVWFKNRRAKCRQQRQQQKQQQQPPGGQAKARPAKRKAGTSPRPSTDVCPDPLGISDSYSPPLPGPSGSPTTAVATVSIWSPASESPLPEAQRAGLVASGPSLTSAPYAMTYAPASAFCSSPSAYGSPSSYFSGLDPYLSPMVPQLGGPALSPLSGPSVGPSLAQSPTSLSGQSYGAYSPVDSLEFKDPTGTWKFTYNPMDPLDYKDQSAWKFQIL
Sequence of HSF1 (Q00613 whole entry): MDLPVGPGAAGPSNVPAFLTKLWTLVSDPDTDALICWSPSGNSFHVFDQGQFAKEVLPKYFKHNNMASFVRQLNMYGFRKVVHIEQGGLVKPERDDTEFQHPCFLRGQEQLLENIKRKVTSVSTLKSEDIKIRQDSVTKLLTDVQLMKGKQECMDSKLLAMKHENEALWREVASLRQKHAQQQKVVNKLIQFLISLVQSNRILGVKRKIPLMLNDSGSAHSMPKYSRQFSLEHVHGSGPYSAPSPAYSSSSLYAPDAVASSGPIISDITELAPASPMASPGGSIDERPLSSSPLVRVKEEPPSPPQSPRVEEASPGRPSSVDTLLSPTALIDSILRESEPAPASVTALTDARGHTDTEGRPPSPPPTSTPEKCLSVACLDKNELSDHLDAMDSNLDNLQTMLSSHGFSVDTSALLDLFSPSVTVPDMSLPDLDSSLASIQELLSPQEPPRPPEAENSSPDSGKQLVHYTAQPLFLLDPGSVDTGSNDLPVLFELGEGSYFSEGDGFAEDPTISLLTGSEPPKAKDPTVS
Sequence of ETV1 (P50549 whole entry): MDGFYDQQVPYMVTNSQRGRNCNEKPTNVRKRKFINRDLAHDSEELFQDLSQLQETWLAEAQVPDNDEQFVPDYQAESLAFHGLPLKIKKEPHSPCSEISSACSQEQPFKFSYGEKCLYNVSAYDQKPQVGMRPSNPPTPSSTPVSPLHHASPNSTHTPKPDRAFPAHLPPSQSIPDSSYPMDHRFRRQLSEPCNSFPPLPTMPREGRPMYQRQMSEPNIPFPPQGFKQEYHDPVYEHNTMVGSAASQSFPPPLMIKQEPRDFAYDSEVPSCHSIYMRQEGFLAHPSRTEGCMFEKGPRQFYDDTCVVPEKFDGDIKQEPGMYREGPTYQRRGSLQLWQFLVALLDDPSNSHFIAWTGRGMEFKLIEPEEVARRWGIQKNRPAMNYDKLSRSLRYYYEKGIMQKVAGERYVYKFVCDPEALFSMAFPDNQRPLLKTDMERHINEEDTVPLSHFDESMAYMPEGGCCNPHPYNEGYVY
Sequence of ELF4 (Q99607 whole entry): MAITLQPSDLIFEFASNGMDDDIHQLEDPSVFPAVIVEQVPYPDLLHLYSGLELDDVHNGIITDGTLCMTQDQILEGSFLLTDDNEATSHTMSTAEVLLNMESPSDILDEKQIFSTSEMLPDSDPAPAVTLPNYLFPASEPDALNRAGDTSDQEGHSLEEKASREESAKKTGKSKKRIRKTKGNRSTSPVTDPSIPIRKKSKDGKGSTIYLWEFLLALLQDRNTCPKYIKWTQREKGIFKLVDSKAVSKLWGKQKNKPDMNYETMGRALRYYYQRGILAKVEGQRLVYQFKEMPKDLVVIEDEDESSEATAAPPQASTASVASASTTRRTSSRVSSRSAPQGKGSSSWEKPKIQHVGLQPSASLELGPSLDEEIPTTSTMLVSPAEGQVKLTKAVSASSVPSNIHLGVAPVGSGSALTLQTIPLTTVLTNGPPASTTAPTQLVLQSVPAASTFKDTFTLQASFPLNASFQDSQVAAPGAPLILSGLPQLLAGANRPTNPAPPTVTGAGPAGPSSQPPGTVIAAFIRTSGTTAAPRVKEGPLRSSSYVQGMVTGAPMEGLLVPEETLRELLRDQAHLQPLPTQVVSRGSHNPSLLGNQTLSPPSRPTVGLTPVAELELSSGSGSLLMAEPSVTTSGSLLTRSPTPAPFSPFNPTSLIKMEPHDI
Sequence of ELF1 (P32519 whole entry): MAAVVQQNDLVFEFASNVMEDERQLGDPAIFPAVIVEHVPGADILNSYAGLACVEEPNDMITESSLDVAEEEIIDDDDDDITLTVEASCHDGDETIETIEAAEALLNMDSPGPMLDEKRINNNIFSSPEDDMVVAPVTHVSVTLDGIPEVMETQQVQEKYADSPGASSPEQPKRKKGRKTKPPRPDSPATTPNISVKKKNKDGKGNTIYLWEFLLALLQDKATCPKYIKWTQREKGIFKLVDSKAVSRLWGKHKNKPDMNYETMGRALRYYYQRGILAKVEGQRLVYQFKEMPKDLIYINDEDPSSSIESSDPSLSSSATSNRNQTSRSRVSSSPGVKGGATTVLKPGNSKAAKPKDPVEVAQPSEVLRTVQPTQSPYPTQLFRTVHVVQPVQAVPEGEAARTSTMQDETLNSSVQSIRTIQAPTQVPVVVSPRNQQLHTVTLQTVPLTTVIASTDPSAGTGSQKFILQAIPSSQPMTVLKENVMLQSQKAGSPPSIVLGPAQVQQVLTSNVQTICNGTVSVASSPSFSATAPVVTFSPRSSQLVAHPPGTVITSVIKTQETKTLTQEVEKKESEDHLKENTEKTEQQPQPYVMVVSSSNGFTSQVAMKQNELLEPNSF

Turning to CATCGA, the binding signal with FLI1 is 1.12 fold enrichment (6-mer frequency, TF over GST control); with ELF1, 1.12 fold enrichment (6-mer frequency, TF over GST control); in the test with EHF, 1.16 fold enrichment (6-mer frequency, TF over GST control); with SPI1, 1.09 fold enrichment (6-mer frequency, TF over GST control); with SPIB it was 1.03 fold enrichment (6-mer frequency, TF over GST control); with ELK3, 1.03 fold enrichment (6-mer frequency, TF over GST control). Besides, the binding signal is 1.05 fold enrichment (6-mer frequency, TF over GST control) with FEV; 1.17 fold enrichment (6-mer frequency, TF over GST control) with ETV5; 1.42 fold enrichment (6-mer frequency, TF over GST control) with HSF1; 1.06 fold enrichment (6-mer frequency, TF over GST control) in the test with SPIC; 1.12 fold enrichment (6-mer frequency, TF over GST control) with ELF4; 1.06 fold enrichment (6-mer frequency, TF over GST control) in the test with ELK4. Besides, the binding signal in the test with ETV2 was 1.16 fold enrichment (6-mer frequency, TF over GST control); with ELF3, 1.04 fold enrichment (6-mer frequency, TF over GST control); with CRX, 1.05 fold enrichment (6-mer frequency, TF over GST control); in the test with ETV1, 1.05 fold enrichment (6-mer frequency, TF over GST control).
